We go through 1 compound from PubChem BioAssay AID651871 (Sanford-Burnham Center for Chemical Genomics, 2012).

SMILES strings stand for the structures.

The test system of this assay is H9c2. As to the kind of experiment: cardiomyocyte survival under oxidative or metabolic stress – cell-based, panel, H9c2 and HL-1, ATP luminescence, set 2, SAR follow-up (AID 651871).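 Note: cells exposed to stressor for 2 h before ATP readout; reference of the scale not given here.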 Particulars: H9c2/HL-1 cardiomyocytes, 2-deoxyglucose stress, with 2-deoxyglucose, run 4, at 39.5 µM (top of the series).

Compound `COc1ccc2c(c1OC)C(=O)N1c3ccccc3C(=O)N(Cc3cccc(Cl)c3Cl)C21` (stereo unspecified) gave an activity (protection/inhibition) of 71%.
